Assay results taken from PubChem BioAssay (EPA / NIEHS).
The source made the active and inactive calls. How the source made its calls: active means hit-call score of the fitted dose curve at least 0.9, where 1 is the maximum; inactive means score below 0.9.

read-out: TIMP1, TIMP1 (gene 7076); assay: LTEA_HepaRG_TIMP1: Life Technologies and Expression Analysis (LTEA) Assay for TIMP1 using HepaRG (AID 2283534); details: mRNA level, 48 h; actives raise or lower the signal;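 on outcome: TaqMan qRT-PCR signal normalized to ACTB GAPDH and POLR2A housekeeping genes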
Experimental: LTEA_HepaRG is a cell based, multiplexed-readout assay that uses HepaRG, a human liver cell line, with measurements taken at 48 hours after chemical dosing on a 96-well plate.LTEA_HepaRG_TIMP1 is one of 102 assay component(s) measured in the LTEA HepaRG cell culture assay. It is a marker of Cell proliferation, survival, death.Data from the assay component LTEA_HepaRG_TIMP1 was analyzed into 1 endpoint. This assay endpoint, LTEA_HepaRG_TIMP1, was analyzed with bidirectional fitting relative to DMSO as the negative control and baseline of activity. Using a type of inducible reporter, measures of mRNA induction for gain or loss-of-signal activity can be used to understand regulation of transcription factor activity. To generalize the intended target to other relatable targets, this assay endpoint is annotated to the protease inhibitor intended target family, where the subfamily is metalloproteinase inhibitor.
A total of 1060 chemcials from the ToxCast library were tested in eight-point concentration-response experiments. Cell culture and cytotoxicity assays were conducted at Thermo Fisher Scientific's Custom Services facility (Madison, WI). A single lot of human HepaRG cells (Thermo Fisher Scientific, Frederick, MD) was used for the cell culture experiments. 96-well format collagen type I coated plates of human HepaRG cells were prepared using established methods. Briefly, cryopreserved HepaRG cells were thawed, plated at a density of approximately 100,000 cells/well in HepaRG Thaw, Plate, and General Purpose media (HPRG770, Thermo Fisher Scientific), and incubated for 48 hours. 0.5% DMSO was selected as vehicle control to balance the requisite need of DMSO in HepaRG cultures to maintain differentiation (for example, baseline metabolism, proportions of hepatocytes vs. cholangiocytes), while enabling further hepatic receptor pathway activation (for example, PXR and CAR) in response to chemical exposure. 48 hours after plating, the culture medium was replaced with HepaRG Serum-Free Incudtion Media. Cells were exposed to each test chemical in duplicate and maintained in CO2 incubators for another 48 hours. Chemical plates were thawed to room temperature and 200x concentrations of treatment groups were prepared. 8-point conentration-reponse curves were made with the highest exposure at 100 uM, followed by half-log dilutions, all in 0.5% DMSO. Each test plate contained variouse controls, induction positive controls (1mM phenobarbital), cytotoxicity positive controls ([…] aflatoxin B1), vehicle controls (0.5% DMSO), and total lysis controls (0.5% DMSO). Cell morphology images were taken using an Essen IncuCyte FLR automated microscope, with six 96-well plates imaged in about 24 minutes. Images were captured and exported and JPEG files. Spent culture media was transfered to black-well plates for the LDH assay, and remaining media was sorted at -80 C for later use. Cells were treated with RLT buffer and frozen until shipped for gene expression analysis. Total RNA was isolated from the cell suspension in 75 uL of Buffer RLT (Qiagen, Germantown, MD 20874) by Quintiles/Expression Analysis (Durham, NC) using a custom isolation procedure. Total RNA from each plate well was transferred to a preamplification plate. Fluidigm's 96.96 Dynamic ArrayTM (Fluidigm, Amsterdam, the Netherlands) technology was used for gene expression analyses by quantitative reverse transcription polymerase chain reaction (qRT-PCR, performed by Quintiles/Expression Analysis, Durham, NC)89. Standard TaqManTM Assays (Applied Biosystems/ThermoFisher Scientific, Foster City, CA) were used to assess the expression of 93 genes selected based on their selectivity and sensitivity to important hepatic receptors known to be modulated by environmental chemicals; importance in human hepatocyte functionality; and hepatotoxicity. […]

SMILES | AC50 | outcome
N#Cc1cc(Br)c(O)c(Br)c1 | 10.2 µM (active) | 
CCOc1cc(Oc2ccc(C(F)(F)F)cc2Cl)ccc1[N+](=O)[O-] |  | inactive
C#CCOS(=O)OC1CCCCC1Oc1ccc(C(C)(C)C)cc1 (stereo not given) | 26.5 µM (active) | 
CCON=C(CC)C1=C(O)CC(c2c(C)cc(C)cc2C)CC1=O (stereo not given) |  | inactive
CCCC1COC(Cn2cncn2)(c2ccc(Cl)cc2Cl)O1 (stereo not given) |  | inactive
CCc1nn(C)c(C(=O)NCc2ccc(C(C)(C)C)cc2)c1Cl | 28 µM (active) | 
COP(N)(=O)SC (stereo not given) |  | inactive
C=CCC1=C(C)C(OC(=O)C2C(C=C(C)C)C2(C)C)CC1=O (stereo not given) |  | inactive
COc1nc(NC(C)C)nc(NC(C)C)n1 |  | inactive
O=C(O)COc1nc(Cl)c(Cl)cc1Cl |  | inactive
OC(c1ccc(Cl)cc1)(c1cncnc1)c1ccccc1Cl (stereo not given) | 50 µM (active) | 
CCOC(=O)CC(SP(=S)(OC)OC)C(=O)OCC (stereo not given) |  | inactive
COC(=O)C(C)Oc1ccc(Oc2ccc(Cl)cc2Cl)cc1 (stereo not given) |  | inactive
COc1ccc(C(c2ccc(OC)cc2)C(Cl)(Cl)Cl)cc1 |  | inactive
Fc1ccc(Oc2ccnc3cc(Cl)cc(Cl)c23)cc1 |  | inactive
CC(C)(C)c1ccc(CSc2cnn(C(C)(C)C)c(=O)c2Cl)cc1 | 26.9 µM (active) | 
CC1COC(Cn2cncn2)(c2ccc(Oc3ccc(Cl)cc3)cc2Cl)O1 (stereo not given) | 77 µM (active) | 
N#CC(CCc1ccc(Cl)cc1)(Cn1cncn1)c1ccccc1 (stereo not given) |  | inactive
CCNc1nc(Cl)nc(NC(C)C)n1 |  | inactive
N#Cc1nn(-c2c(Cl)cc(C(F)(F)F)cc2Cl)c(N)c1S(=O)C(F)(F)F (stereo not given) | 66.7 µM (active) | 

SMILES | AC50 | outcome
CCCCOC(=O)c1ccccc1C(=O)OCCCC |  | inactive
CCNc1nc(Cl)nc(NCC)n1 |  | inactive
CCCCC(CC)COC(=O)c1ccccc1C(=O)OCC(CC)CCCC (stereo not given) |  | inactive
O=C(Nc1ccccc1)Nc1ccnc(Cl)c1 | 74.9 µM (active) | 
CC(C)Oc1cc(-n2nc(C(C)(C)C)oc2=O)c(Cl)cc1Cl |  | inactive
O=C(O)c1nc(Cl)ccc1Cl |  | inactive
CC1=C(C(=O)Nc2ccccc2)SCCO1 |  | inactive
CS/C(C)=N/OC(=O)N(C)SN(C)C(=O)O/N=C(\C)SC |  | inactive
COC(=O)c1ccccc1C(=O)OC |  | inactive
CNC(=O)ON=CC(C)(C)SC |  | inactive
Cc1ccc(-c2c(Cl)nc(C#N)n2S(=O)(=O)N(C)C)cc1 | 22.4 µM (active) | 
COP(=S)(OC)Oc1nc(Cl)c(Cl)cc1Cl |  | inactive
COC(=O)N(OC)c1ccccc1COc1ccn(-c2ccc(Cl)cc2)n1 | 68.4 µM (active) | 
C=CC1(C)OC(=O)N(c2cc(Cl)cc(Cl)c2)C1=O (stereo not given) |  | inactive
COC(=O)C=C(C)OP(=O)(OC)OC |  | inactive
CCCCNC(=O)n1c(NC(=O)OC)nc2ccccc21 |  | inactive
CCCCNC(=O)OCC#CI |  | inactive
CCOP(=S)(OCC)SCn1c(=O)oc2cc(Cl)ccc21 |  | inactive
CC(C)C1(C)N=C(c2nc3ccccc3cc2C(=O)O)NC1=O (stereo not given) |  | inactive
COc1cnc(OC)n2nc(NS(=O)(=O)c3c(OCC(F)F)cccc3C(F)(F)F)nc12 |  | inactive
